Rows were chosen to be rich in hits. Some 18% of all compounds tested hit in one or more screens of this group.
DT40 TDP1 CPT – growth inhibition of DT40 Tdp1-/-;hTDP1 cells with camptothecin (screen for TDP1 inhibitors); hit rate 12% among 420,000; chicken DT40 Tdp1-/-;hTDP1 cells + 20 nM CPT, ATP luminescence, 48 h; Potency, µM (highest dose often 46.2 µM), for the others: top-dose activity change, negative = growth inhibition, hits mostly inhibitors; AID 686979; also: potency is read from the fitted curve at half-maximal effect; nearly all actives have a fitted effect of over 55% in size
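Cell growth measured by CellTiter-Glo luminescence after a minimum 48 h, 37 C compound exposure with 20 nM CPT in Tdp1-knockout DT40 cells stably expressing hTDP1, seeded 400/well; qHTS titration format.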
RORgamma inh – blocks mouse ROR gamma transcriptional activity; Drosophila S2 Gal4-RORgamma UAS-luciferase reporter, 20 h; Potency, µM (doses to about 53.6 µM), without a hit: at the highest dose activity change, negative = inhibition, hits mostly inhibitors; P51450; hit rate 5.4% among 310,000; also: potency is read from the fitted curve at half-maximal effect; nearly all actives have a fitted effect of over 60% in size
Target sequence (P51450 whole entry, looked up, the tested form may be a part): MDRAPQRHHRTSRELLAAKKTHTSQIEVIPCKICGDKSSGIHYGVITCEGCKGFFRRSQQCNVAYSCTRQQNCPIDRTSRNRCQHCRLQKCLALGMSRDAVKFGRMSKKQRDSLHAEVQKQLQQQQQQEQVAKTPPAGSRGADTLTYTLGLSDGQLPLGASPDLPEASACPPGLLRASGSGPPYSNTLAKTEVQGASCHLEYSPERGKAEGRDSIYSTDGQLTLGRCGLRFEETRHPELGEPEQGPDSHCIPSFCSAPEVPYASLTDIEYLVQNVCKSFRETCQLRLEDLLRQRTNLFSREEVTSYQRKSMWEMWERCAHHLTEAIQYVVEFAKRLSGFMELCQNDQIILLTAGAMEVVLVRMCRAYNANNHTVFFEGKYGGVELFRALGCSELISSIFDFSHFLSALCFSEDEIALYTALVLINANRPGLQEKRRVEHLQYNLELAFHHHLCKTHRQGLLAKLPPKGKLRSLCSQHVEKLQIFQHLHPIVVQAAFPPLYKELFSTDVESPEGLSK
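Luciferase reporter read in Schneider cells carrying Gal4-RORγ (mouse) and UAS-Photinus luciferase; cells given compound 1 h before 700 uM copper sulfate induction, then incubated 20 h at ambient temperature.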
DT40 TDP1 no CPT – qHTS for Inhibitors of human tyrosyl-DNA phosphodiesterase 1 (TDP1): qHTS in cells in absence of CPT. DT40 Tdp1-/- hTDP1 cells, no CPT, ATP luminescence, 48 h. AID 686978, 2013. Potency, µM (highest dose often 46.2 µM), inactives show at the highest dose activity change, negative = growth inhibition, usual class: inhibitors. hit rate 15% among 420,000; also: potency is read from the fitted curve at half-maximal effect; nearly all actives have a fitted effect of over 55% in size
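Stably hTDP1-transfected Tdp1-null chicken DT40 cells were treated with library compounds minus camptothecin and grown for at least 48 hr at 37 °C, after which cellular ATP was quantified by luminescence.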
Gal4-VP16 FLuc – counter-screen for ROR gamma inhibitors: Gal4-VP16 reporter. hit rate 3.5% among 310,000. Drosophila S2 Gal4-VP16 UAS-luciferase, luminescence, 20 h. Potency, µM (top dose mostly 53.6 µM), for inactives: top-dose activity, negative = inhibition, usual class: inhibitors. AID 2546;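 also: Gal4-VP16 expression switched on by copper sulfate through the metallothionein promoter; potency is read from the fitted curve at half-maximal effect; nearly all actives have a fitted effect of over 50% in size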
IL-1B inflam inh – blocks inflammasome-driven IL-1 beta release. THP-1 LPS/ATP IL-1B secretion, AlphaLISA, 16 h; active compounds read low. activity change, % at 57.5 µM. hit rate 4.7% among 360,000. AID 743279; in the data active = activity change below about -50%; inconclusive = mostly about -30% to -49%
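THP-1 cells pretreated 1 hr with compounds (up to 57.5 uM final), then stimulated with LPS (250 ng/mL final) plus ATP (1.25 mM final); secreted IL-1B measured by AlphaLISA after 16 hr, decreased signal indicating inhibition.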
LDHA block – blocks human lactate dehydrogenase A | P00338 | activity change, % (values are at about 110 or 230 µM) | purified LDHA, NADH/diaphorase-resazurin fluorescence; active compounds read low | hit rate 0.15% among 480,000 | AID 1347041; in the data active = activity change below about -30%; inconclusive = mostly about -25% to -30%;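 also: plate controls were DMSO wells for no effect and wells without enzyme for full effect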
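Human LDH5 (2 nM) was incubated with 0.06 mM NADH and 0.2 mM pyruvate for 5 min at room temperature in Tris pH 7.4. Remaining NADH was coupled through diaphorase/resazurin, and resorufin fluorescence was read at 0 and 20 min.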
Starred values were filed as active, the others as inactive; ? = inconclusive; · = no result shown; [ ] = dose if it differs, or a comment. Unless noted, calls follow the shape of the dose curve; as a rule, active = well fitted curve in the direction sought with a large enough effect; inconclusive = small, poorly fitted or top-dose-only effect, or another doubt; inactive = no such curve, though single readings can be large; an effect the other way counts as inactive or inconclusive. Unless noted, % is scaled to controls: 0 for no effect and ±100 for the full control effect.

SMILES	DT40 TDP1 CPT	RORgamma inh	DT40 TDP1 no CPT	Gal4-VP16 FLuc	IL-1B inflam inh	LDHA block
O=C(Nc1c(N2CCCC2)c2ccccc2oc1=O)C1CC(=O)N(c2ccccc2)C1 (stereo not drawn)	·	·	·	·	·	2.6
C=CCOc1ccc(Br)cc1/C=N/O	-12.4%	19.2%	-23.5%	-8.6%	-7.2	-1.4
O=C(Nc1ccc(N2CCN(C(=O)c3ccco3)CC2)c(Cl)c1)c1cccnc1	?	38.8%	?	-5.4%	-67.1*	-8.5
Cc1oc(-c2ccc(Cl)cc2)nc1CN1CCC(C(=O)N2CCc3ccccc3C2)CC1	23.1µM*	-2.9%	18.4µM*	9.3%	-10.2	-5.9
Cc1ccc(/C=C/C(=O)Nc2cccc3cccnc23)o1	11.6µM*	4.6%	11.6µM*	27.9%	0.0	8.6
CC1CCN(Cc2nc(Cl)c3c4c(sc3n2)CCC4)CC1	18.4µM*	-28.7%	13µM*	?	-96.1*	-4.3
CCN(CC(=O)Nc1ccc(C)c(S(=O)(=O)N2CCOCC2)c1)Cc1ccccc1	20.6µM*	·	?	·	-2.0	-1.7
Cc1ccc(-c2nc(CSCC(=O)N3CCN(c4ccccn4)CC3)c(C)o2)cc1	18.4µM*	?	20.6µM*	?	-15.5	-0.9
COc1ccc(/C=N/Nc2nc3ccccc3[nH]2)cc1OC	?	-28.6%	?	0.8%	-75.3*	-3.3
CCOc1ccc(CN(C)CC(=O)NC(=O)NCc2ccccc2)cc1	·	·	·	·	·	11.1
CSc1ccc(CNC(=O)C2CCCN(S(=O)(=O)N(C)c3ccc(F)cc3)C2)cc1 (stereo not drawn)	23.1µM*	·	20.6µM*	·	·	1.5
NC(=S)NNc1cc(Cl)cc(Cl)c1	13µM*	2.24µM*	?	3.98µM*	-3.3	17.7
COc1cc(NC(=O)Cn2nnc(-c3ccccc3N)n2)cc(OC)c1	?	24.0%	?	0.0%	-58.8*	-7.3
CC1CCN(S(=O)(=O)N2CCC(C(=O)NCc3ccccc3Cl)CC2)CC1	?	·	13µM*	·	·	-6.5
Oc1ccccc1/C=N/Nc1nc2ccccc2o1	3.26µM*	0.501µM*	2.91µM*	3.98µM*	48.9	-0.4
Cc1c(C(=O)Nc2ccc(F)c(F)c2)oc2ccc(S(=O)(=O)N3CCC4(CC3)OCCO4)cc12	13µM*	·	11.6µM*	·	·	-5.0
O=C(O)CCNS(=O)(=O)c1ccc(Cl)c(C(=O)O)c1	·	·	·	·	·	-1.0
Cc1cc(CNCCN(C)C)c(C)n1-c1cc(S(=O)(=O)N2CCOCC2)ccc1N1CCCC1	?	·	16.4µM*	·	-5.7	-13.8
COc1ccc2c(=O)cc(-c3ccccc3)oc2c1	·	·	·	·	·	5.3
S=C(NCc1ccco1)Nc1ccc(Br)cc1	·	·	·	·	·	2.5
CC(Oc1ccc(C(C)C)cc1)C(=O)Nc1ccc(-n2cnnn2)cc1 (stereo not drawn)	·	·	·	·	·	4.4
COc1ccc2nc(NN=C(C)c3ccccn3)cc(C)c2c1	1.64µM*	·	2.91µM*	·	-102.2*	5.3
CC1CCC(C(C)C)C(OCC(O)CN2CCN(Cc3ccccc3)CC2)C1 (stereo not drawn)	13µM*	-0.5%	14.6µM*	-16.6%	?	2.1
COc1cc(C)ccc1OCCOc1ccc(C)cc1I	·	·	·	·	·	8.7
CC(C)c1cnc2c(c1SCC(=O)NCc1ccccc1)c(=O)n(C)c(=O)n2C	?	·	?	·	·	-5.0
C/C=C/C=C/C(=O)N1CCN(CC(F)(F)F)CC1	·	·	·	·	·	0.0
Cc1ccc(C2=NS(=O)(=O)N(C)C(C(=O)Nc3ccc4c(c3)OCO4)=C2)cc1	?	?	?	?	11.0	3.4

Screening results: PubChem, National Center for Advancing Translational Sciences (NCATS)
